Laboratory results: the supplement of paper PMC12340641
Where a name gives a salt, the structure may show the parent alone.

Biological target: IKZF1 (dCK*-IKZF1 fusion in HEK293FT) (UniProt Q13422)
Experiment: inhibition of IKZF1 HTRF signal (DMSO = 0%, pomalidomide 10 uM = 100%); higher = lower IKZF1 protein level
Settings: compound concentration: 5 uM, overnight (~20 h)
Outline: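 Percent inhibition of IKZF1 signal was calculated per plate with vehicle and a reference degrader as anchors. The anchors were 0% for vehicle and 100% for the degrader, applied to background-subtracted 665/620 nm time-resolved FRET ratios from a commercial HTRF total-IKZF1 kit. Signal came from HEK293FT cells stably expressing an IKZF1 fusion, treated overnight at 37 °C with 5 μM compound in single wells of 384-well plates.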

Chain of IKZF1 (dCK*-IKZF1 fusion in HEK293FT) (Q13422 whole entry, looked up, the tested form may be a part): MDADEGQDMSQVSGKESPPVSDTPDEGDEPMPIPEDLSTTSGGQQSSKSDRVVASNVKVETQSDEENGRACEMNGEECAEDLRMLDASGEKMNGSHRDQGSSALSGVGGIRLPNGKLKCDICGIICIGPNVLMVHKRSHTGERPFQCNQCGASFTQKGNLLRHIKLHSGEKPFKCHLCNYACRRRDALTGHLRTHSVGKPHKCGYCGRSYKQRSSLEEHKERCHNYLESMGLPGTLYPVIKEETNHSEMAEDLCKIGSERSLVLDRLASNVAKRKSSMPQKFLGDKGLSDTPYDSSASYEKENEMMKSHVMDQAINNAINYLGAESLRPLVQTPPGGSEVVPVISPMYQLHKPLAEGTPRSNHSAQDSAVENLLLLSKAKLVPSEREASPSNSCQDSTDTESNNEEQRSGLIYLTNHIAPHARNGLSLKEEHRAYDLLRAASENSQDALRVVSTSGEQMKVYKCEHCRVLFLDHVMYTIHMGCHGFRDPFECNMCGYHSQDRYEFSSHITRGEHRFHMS

Row | SMILES | inhibition of IKZF1 HTRF signal [%]
1 | CC1=C(C(=O)OC(C)C)C(c2cccc([N+](=O)[O-])c2)C(C(=O)OC2CN(C(c3ccccc3)c3ccccc3)C2)=C(N)N1 (centres undefined) [Azelnidipine] | 10.4
2 | Cc1cc(C2CCCCC2)n(O)c(=O)c1 | -23.8
3 | Cc1cccc(C)c1NC(=O)CN1CCN(CCCC(c2ccc(F)cc2)c2ccc(F)cc2)CC1 [lidoflazine] | -30.1
4 | O=C(O)C(O)Cc1ccc(O)c(O)c1 (centres undefined) [Sodium Danshensu] | -50.2
5 | CCN(CC)CCCN(c1ccccc1)C1Cc2ccccc2C1 [aprindine] | 2.2
6 | CN[C@H]1CC[C@@H](c2ccc(Cl)c(Cl)c2)c2ccccc21 | -23.8
7 | O=C(Nc1ccc(C(O)(C(F)(F)F)C(F)(F)F)cc1)c1ccc(C(F)(F)F)cc1 | -28.5
8 | CCc1nc(N)nc(N)c1-c1ccc(Cl)cc1 [Pyrimethamine] | -52.5
9 | CN(C)CCN1C(=O)c2cccc3cc(N)cc(c23)C1=O [Amonafide] | 27.6
10 | CO/N=C1\C[C@]2(C[C@@H]3C[C@@H](C/C=C(\C)C[C@@H](C)/C=C/C=C4\CO[C@@H]5[C@H](O)C(C)=C[C@@H](C(=O)O3)[C@]45O)O2)O[C@H](/C(C)=C/C(C)C)[C@H]1C | -19.4
11 | CCCS(=O)c1ccc2nc(NC(=O)OC)[nH]c2c1 (centres undefined) [Albendazole Oxide (Ricobendazole)] | 24.3
12 | COc1cccc2c(O)c3c(O)c4c(c(O)c3c(O)c12)=C(O[C@H]1C[C@H](N)[C@H](O)[C@H](C)O1)C[C@](O)(C(C)=O)C=4 [Daunorubicin HCl] | 56.3
13 | NC(=O)c1ccc[n+]([C@@H]2O[C@H](COP(=O)(O)OP(=O)(O)OC[C@H]3O[C@@H](n4cnc5c(N)ncnc54)[C@H](O)[C@@H]3O)[C@@H](O)[C@H]2O)c1 | -23.1
14 | O=C1Nc2c(ccc(Cl)c2Cl)C1=NO | -26.5
15 | CC(C)CCN1c2nc(Nc3cc(F)c(O)c(F)c3)ncc2N(C)C(=O)C1C (centres undefined) | -50.7
16 | Nc1c2ccccc2nc2ccccc12 | 58.6
17 | NS(=O)(=O)c1ccc(S(=O)(=O)Nc2cccc3c(Cl)c[nH]c23)cc1 [Indisulam] | -6.45

Row | SMILES | inhibition of IKZF1 HTRF signal [%]
18 | C=CCc1ccc(O)c(-c2cc(CC=C)ccc2O)c1 [Magnolol] | -27.1
19 | CCc1ccc(OCc2ccccc2C(=O)Nc2ccc3nc(C)cc(N)c3c2)cc1 | 41.1
20 | Cc1cc(C)nc(NS(=O)(=O)c2ccc(N)cc2)n1 | -24.1
21 | CN1CCC[C@@H]1CCO[C@](C)(c1ccccc1)c1ccc(Cl)cc1 | -21.3
22 | OC1=C(C[C@]([C@](CO)=O)(O)C[C@@H]4O[C@@]5([H])C[C@H](N)[C@H](O)[C@H](C)O5)C4=C(O)C3=C1C(C2=CC=CC(OC)=C2C3=O)=O [doxorubicin] | -9.64
23 | CC(CCc1ccc(O)cc1)NCCc1ccc(O)c(O)c1 (centres undefined) [Dobutamine HCl] | 18.6
24 | Cc1nc(Nc2ncc(C(=O)Nc3c(C)cccc3Cl)s2)cc(N2CCN(CCO)CC2)n1 [Dasatinib] | -54.9
25 | CNC(=O)c1cccc(-c2ccc3c(N4CCOC[C@@H]4C)nc(N4CCOC[C@@H]4C)nc3n2)c1 [Vistusertib (AZD2014)] | 69.4
26 | CN1CCC[C@@H]1CCO[C@](C)(c1ccccc1)c1ccc(Cl)cc1 [Clemastine Fumarate] | 6.24
27 | O=C(c1cccc(Cl)c1F)N1CCN(Cc2cccc(Nc3nccs3)n2)CC1 | -54.8
28 | COc1cc2ncnc(Nc3ccc(F)c(Cl)c3)c2cc1OCCCCCOCCOCCC(=O)N[C@H](C(=O)N1C[C@H](O)C[C@H]1C(=O)NCc1ccc(-c2scnc2C)cc1)C(C)(C)C [Gefitinib-based PROTAC 3] | 15.5
29 | COC(=O)Nc1nc2ccc(Sc3ccccc3)cc2[nH]1 | -26.6
30 | CSc1nc2cc(Cl)c(Oc3cccc(Cl)c3Cl)cc2[nH]1 | -43
31 | CC(=O)Oc1ccccc1C(=O)Nc1ncc([N+](=O)[O-])s1 [Nitazoxanide] | 18.8
32 | Cc1cc(Nc2ncc(Cl)c(Nc3ccccc3S(=O)(=O)C(C)C)n2)c(OC(C)C)cc1C1CCN(CCOCCOCCNC(=O)CNc2cccc3c2C(=O)N(C2CCC(=O)NC2=O)C3=O)CC1 (centres undefined) | 66.9
33 | O=C1CN(/N=C/c2ccc(-c3ccc([N+](=O)[O-])cc3)o2)C(=O)N1 [dantrolene] | 27.9
34 | C=CC[C@@H]1/C=C(\C)C[C@H](C)C[C@H](OC)[C@H]2O[C@@](O)(C(=O)C(=O)N3CCCC[C@H]3C(=O)O[C@H](/C(C)=C/[C@@H]3CC[C@@H](O)[C@H](OC)C3)[C@H](C)[C@@H](O)CC1=O)[C@H](C)C[C@@H]2OC [Tacrolimus] | -32.9
